# Results published in PubChem BioAssay.
# Several values for one entry are separate records, joined by “and”; a condition that tells them apart may be missing. Identical values can stand only once. Activity calls are given as the source filed them.
# Experiments:
# [1] = binders of probe aFSTL3 on microarray, primary screen, stem cell growth factor project, biochemical, small-molecule microarray, fluorescence 635/667 (AID 1064); conditions: higher = more signal;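 note: measures binding of the biotinylated anti-FSTL3 antibody to printed compounds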
# [2] = binders from COS7 lysate, DM2A8 probe, primary screen, torsin A project, cell lysate, small-molecule microarray, fluorescence 635/667 (AID 1065); conditions: higher = more signal, COS7 lysate expressing mutant human TOR1A
# [3] = binders of probe aFGF2 on microarray, primary screen, stem cell growth factor project, biochemical, small-molecule microarray, fluorescence 635/667 (AID 1067); conditions: higher = more signal;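 note: measures binding of biotinylated aFGF2 protein to printed compounds on slides; z-score merges feature fluorescence and signal-to-noise across triplicate slides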
# [4] = binders of probe aFGF10 on microarray, primary screen, stem cell growth factor project, biochemical, small-molecule microarray, fluorescence 635/667 (AID 1071); conditions: higher = more signal;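 note: score merges 667 nm spot intensity and signal to noise from triplicate slides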
# [5] = target: Neurogenic locus notch homolog protein 2 (Homo sapiens) (UniProt Q04721); experiment: Notch2 binders on small-molecule microarrays, primary screen, biochemical, small-molecule microarray, 635 nm fluorescence, stem cell growth factors (AID 1073); conditions: Notch2 binding, higher = more signal
# Chain of Neurogenic locus notch homolog protein 2 (Homo sapiens) (Q04721 whole entry, looked up, canonical isoform): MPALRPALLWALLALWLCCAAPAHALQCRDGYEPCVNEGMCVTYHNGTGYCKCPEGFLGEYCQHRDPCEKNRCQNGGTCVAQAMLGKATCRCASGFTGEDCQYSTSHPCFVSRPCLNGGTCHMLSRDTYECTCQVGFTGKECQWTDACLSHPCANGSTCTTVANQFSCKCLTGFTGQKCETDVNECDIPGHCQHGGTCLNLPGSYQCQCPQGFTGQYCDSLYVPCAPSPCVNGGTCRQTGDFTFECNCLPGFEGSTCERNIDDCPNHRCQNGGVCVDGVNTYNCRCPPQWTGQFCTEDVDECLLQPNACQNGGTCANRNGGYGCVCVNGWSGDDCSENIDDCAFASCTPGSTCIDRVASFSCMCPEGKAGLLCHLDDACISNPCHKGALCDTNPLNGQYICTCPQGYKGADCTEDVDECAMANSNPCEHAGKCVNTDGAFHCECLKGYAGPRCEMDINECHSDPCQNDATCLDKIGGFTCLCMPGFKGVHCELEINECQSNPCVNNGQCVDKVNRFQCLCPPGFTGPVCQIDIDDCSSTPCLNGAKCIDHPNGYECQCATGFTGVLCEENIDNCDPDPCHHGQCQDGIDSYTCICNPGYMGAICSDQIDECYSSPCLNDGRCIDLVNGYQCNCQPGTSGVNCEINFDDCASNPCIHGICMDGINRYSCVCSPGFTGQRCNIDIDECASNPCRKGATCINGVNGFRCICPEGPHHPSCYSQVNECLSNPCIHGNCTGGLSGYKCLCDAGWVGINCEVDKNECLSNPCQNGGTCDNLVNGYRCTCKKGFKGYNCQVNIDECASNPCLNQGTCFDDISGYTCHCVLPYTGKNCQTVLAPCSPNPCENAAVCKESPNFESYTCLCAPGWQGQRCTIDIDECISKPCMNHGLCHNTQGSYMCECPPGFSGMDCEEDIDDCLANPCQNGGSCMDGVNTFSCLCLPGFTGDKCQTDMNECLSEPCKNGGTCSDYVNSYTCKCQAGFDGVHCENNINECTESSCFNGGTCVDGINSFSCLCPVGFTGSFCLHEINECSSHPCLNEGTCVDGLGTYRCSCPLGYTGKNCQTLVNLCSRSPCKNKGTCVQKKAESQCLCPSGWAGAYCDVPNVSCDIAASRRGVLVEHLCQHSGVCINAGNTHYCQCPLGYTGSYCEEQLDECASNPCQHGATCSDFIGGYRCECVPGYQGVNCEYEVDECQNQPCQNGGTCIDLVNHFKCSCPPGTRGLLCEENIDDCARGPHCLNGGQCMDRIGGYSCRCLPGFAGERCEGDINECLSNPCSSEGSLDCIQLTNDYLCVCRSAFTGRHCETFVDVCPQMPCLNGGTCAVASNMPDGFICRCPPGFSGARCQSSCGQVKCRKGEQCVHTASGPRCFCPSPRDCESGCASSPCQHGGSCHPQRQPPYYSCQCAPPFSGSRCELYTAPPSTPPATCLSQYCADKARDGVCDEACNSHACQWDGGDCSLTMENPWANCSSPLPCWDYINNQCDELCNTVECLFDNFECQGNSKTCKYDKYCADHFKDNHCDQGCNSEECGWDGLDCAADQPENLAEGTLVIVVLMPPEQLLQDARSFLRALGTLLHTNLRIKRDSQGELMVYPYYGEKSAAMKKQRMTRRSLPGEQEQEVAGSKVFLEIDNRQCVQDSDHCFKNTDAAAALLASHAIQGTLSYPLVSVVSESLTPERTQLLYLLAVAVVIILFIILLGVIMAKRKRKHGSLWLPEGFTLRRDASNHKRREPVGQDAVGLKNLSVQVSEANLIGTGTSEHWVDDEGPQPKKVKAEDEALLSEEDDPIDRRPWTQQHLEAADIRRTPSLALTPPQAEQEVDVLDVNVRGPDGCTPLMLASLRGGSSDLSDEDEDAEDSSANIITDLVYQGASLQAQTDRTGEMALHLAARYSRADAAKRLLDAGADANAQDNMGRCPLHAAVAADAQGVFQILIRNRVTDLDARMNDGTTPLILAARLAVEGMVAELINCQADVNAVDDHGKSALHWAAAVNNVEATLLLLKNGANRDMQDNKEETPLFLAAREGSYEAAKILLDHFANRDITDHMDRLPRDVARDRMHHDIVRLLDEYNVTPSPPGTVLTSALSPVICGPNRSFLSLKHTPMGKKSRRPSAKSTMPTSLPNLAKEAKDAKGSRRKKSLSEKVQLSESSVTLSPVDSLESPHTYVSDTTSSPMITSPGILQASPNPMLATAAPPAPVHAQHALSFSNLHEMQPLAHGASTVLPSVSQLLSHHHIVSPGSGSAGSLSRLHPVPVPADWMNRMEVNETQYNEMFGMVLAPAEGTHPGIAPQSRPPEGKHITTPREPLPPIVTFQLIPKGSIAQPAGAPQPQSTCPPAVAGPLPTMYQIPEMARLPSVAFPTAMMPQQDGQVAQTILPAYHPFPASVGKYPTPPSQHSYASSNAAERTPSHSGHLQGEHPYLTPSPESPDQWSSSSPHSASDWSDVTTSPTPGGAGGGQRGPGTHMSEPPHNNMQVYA
# [6] = target: Pro-neuregulin-1, membrane-bound isoform (Homo sapiens) (UniProt Q02297); experiment: NRG1 binders on small-molecule microarrays, primary screen, psychiatric disease protein project, biochemical, small-molecule microarray, fluorescence 635/667 (AID 1075); conditions: NRG1 binding, 635 nm fluorescence, higher = more signal;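 note: score combines 667 nm spot fluorescence with signal to noise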
# Chain of Pro-neuregulin-1, membrane-bound isoform (Homo sapiens) (Q02297 whole entry, looked up, the tested form may be a part, canonical isoform): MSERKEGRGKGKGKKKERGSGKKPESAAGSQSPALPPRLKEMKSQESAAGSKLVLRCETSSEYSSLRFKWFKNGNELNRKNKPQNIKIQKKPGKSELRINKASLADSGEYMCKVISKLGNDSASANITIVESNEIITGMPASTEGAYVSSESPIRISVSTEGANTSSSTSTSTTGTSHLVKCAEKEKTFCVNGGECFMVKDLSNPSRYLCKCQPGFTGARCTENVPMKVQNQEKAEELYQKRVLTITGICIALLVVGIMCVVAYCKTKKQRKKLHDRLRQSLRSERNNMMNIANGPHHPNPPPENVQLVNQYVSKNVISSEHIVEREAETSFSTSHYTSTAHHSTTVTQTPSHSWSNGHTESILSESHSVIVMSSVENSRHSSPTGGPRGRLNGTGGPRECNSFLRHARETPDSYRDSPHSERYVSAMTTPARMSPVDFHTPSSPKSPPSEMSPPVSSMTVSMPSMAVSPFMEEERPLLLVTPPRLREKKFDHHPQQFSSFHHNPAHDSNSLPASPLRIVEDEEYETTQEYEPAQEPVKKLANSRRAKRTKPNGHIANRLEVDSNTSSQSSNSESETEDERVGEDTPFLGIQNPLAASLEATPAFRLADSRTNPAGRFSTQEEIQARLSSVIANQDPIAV
# [7] = test system: Neuregulin-1 EGF-like domain; experiment: binders of neuregulin-1 EGF-like domain, primary screen, biochemical, small-molecule microarray, 635 nm fluorescence (AID 1081); conditions: small-molecule microarray binding, higher = more signal;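 note: binding of the protein to compounds printed on small-molecule microarray slides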
# [8] = FRG1 promoter luciferase signal modulators, primary screen, FRG1 inhibition for FSHD, cell-based, C2C12 myotubes, firefly/Renilla luciferase, luminescence (AID 1084); conditions: higher = more signal, called active from +8 up or from −8 down
# [9] = binders of probe aFST on microarray, primary screen, stem cell growth factor project, biochemical, small-molecule microarray, fluorescence 635/667 (AID 1086); conditions: higher = more signal;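 note: score merges 667 nm fluorescence with signal-to-noise of each printed compound spot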
# [10] = binders of probe aHhip on microarray, primary screen, stem cell growth factor project, biochemical, small-molecule microarray, fluorescence 635/667 (AID 1087); conditions: higher = more signal;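 note: score merges spot fluorescence at 667nm with spot signal to noise ratio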
# [11] = test system: PRMT1 (protein arginine N-methyltransferase 1); experiment: PRMT1 binders on small-molecule microarrays, primary screen, biochemical, small-molecule microarray, 635 nm fluorescence (AID 1088); conditions: small-molecule microarray binding, higher = more signal;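 note: binding of Prmt1 protein to compounds spotted on small-molecule microarray slides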
# [12] = yeast growth modulation, basal conditions, primary screen, YJM789 clinical isolate, OD600, 24 h (AID 1089);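 note: growth of clinical yeast isolate S. cerevisiae YJM 789 seeded 1000 cells per well; test concentration not given here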; conditions: S. cerevisiae YJM789 growth, higher = more signal, called active from +8 up or from −8 down
# [13] = fission yeast growth modulation, primary screen, strain 972, OD600, 24 h, no modulator (AID 1090);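 note: basal condition with compound alone and no growth modifier present; test concentration not given here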; conditions: S. pombe 972 growth, higher = more signal, called active from +8 up or from −8 down
# [14] = S. cerevisiae growth modulation with rapamycin, primary screen, strain BY4716, OD600, 96 h (AID 1091); conditions: higher = more signal, called active from +8 up or from −8 down; note: test concentration not given here
# [15] = target: Torsin-1A-interacting protein 2 (Homo sapiens) (UniProt Q8NFQ8); experiment: LULL1 binders on small-molecule microarray, primary screen, cell lysate, human LULL1 lysate, 635/667 nm fluorescence (AID 1092); conditions: hLULL1 lysate binding, 635 nm fluorescence, higher = more signal;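 note: probe is lysate of COS7 cells overexpressing human LULL1; score merges per-feature 667 nm fluorescence with signal-to-noise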
# Chain of Torsin-1A-interacting protein 2 (Homo sapiens) (Q8NFQ8 whole entry, looked up): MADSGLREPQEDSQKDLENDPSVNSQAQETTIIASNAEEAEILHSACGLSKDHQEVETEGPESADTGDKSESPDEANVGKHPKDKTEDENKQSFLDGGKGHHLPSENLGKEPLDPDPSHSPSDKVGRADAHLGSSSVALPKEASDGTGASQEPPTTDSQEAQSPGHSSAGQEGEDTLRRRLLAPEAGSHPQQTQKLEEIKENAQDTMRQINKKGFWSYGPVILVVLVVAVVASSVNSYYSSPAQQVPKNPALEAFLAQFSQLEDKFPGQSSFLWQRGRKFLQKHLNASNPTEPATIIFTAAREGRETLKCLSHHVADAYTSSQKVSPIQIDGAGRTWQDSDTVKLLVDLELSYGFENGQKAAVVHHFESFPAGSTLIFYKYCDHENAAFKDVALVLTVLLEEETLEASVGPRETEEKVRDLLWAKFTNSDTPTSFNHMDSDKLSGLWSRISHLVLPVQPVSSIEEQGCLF
# [16] = E. coli growth modulation, two-sided OD650, primary screen, E. coli filamentation project, strain DRC41, 24 h (AID 1093); conditions: OD650, 24 h, higher = more signal, called active from +8 up or from −8 down;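 note: MC1000 strain lacking acrAB efflux and sulA so SOS filamentation is blocked; test concentration not given here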
# [17] = small-molecule microarray binders of probe aLefty2, primary screen, biochemical, biotinylated probe, 635/667 nm fluorescence (AID 1094); conditions: higher = more signal;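 note: score merges spot fluorescence near 667 nm with spot signal-to-noise ratio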
# [18] = test system: Noggin (protein binding on small-molecule microarray); experiment: Noggin binders on small-molecule microarray, primary screen, biochemical, 635/667 nm fluorescence (AID 1095); conditions: 635 nm fluorescence, higher = more signal;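 note: score merges 667 nm feature fluorescence with signal to noise over triplicate slides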
# [19] = target: Neurogenic locus notch homolog protein 3 (Homo sapiens) (UniProt Q9UM47); experiment: NOTCH3 binders on small-molecule microarray, primary screen, biochemical, 635/667 nm fluorescence (AID 1096); conditions: NOTCH3 binding, 635 nm fluorescence, higher = more signal
# [20] = small-molecule microarray binders of probe aEGFR, primary screen, biochemical, biotinylated probe, 635/667 nm fluorescence (AID 1097); conditions: higher = more signal;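 note: probe is a biotinylated anti-EGFR antibody binding compounds printed on slides; score combines fluorescence near 667 nm and signal to noise of each spot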
Compound,composite z-score [1],composite z-score [2],composite z-score [3],composite z-score [4],composite z-score [5],composite z-score [6],composite z-score [7],z-score [8],composite z-score [9],composite z-score [10],composite z-score [11],z-score [12],z-score [13],z-score [14],composite z-score [15],z-score [16],composite z-score [17],composite z-score [18],composite z-score [19],composite z-score [20]
C=CCN(Cc1ccccc1)C(=O)C1N(CCOCCO)C(=O)C2C(C(=O)O)C3C=CC21O3 (stereo not given),1.75 and 1.34,-1.1 and -1.84,-0.309 and -0.27,-2.7 and -1.09,-2.27 and -1.42,1.27 and 0.866,0.731 and 0.433,-0.91 (inactive) and -0.244 (inactive),-1.06 and -1.03,-0.423 and -0.362,-0.576 and -0.797,-1.93 (inactive) and 0.844 (inactive),-1.52 (inactive) and -0.0833 (inactive),-1.25 (inactive) and 0.225 (inactive),3.27 and 2.73,2.42 (inactive) and 1.4 (inactive),0.22 and 0.141,-3.1 and -1.88,-0.74 and -0.734,-0.323 and -0.278
COC(=O)C1=C(C)N(Cc2ccccc2)C2=C3C(=O)N(C)C(=O)[C@@H]3[C@@](O)(C(=O)OC)C(=O)N2[C@@H]1c1ccccc1,-0.0472 and -0.448,0.131 and 0.375,-0.0301 and -0.0158,0.721 and 0.128,0.356 and 0.415,-0.239 and -0.0154,-0.322 and -0.0698,0.121 (inactive) and -0.811 (inactive),0.224 and -0.114,0.251 and -0.0645,0.471 and 0.0202,0.0264 (inactive) and -1.64 (inactive),-0.774 (inactive) and -1.87 (inactive),-0.807 (inactive) and -0.913 (inactive),0.0055 and 0.222,0.858 (inactive) and -0.0481 (inactive),0.0494 and -0.184,0.34 and 0.538,0.182 and 0.361,-0.138 and 0.131
COC(=O)C1=C(C)N(Cc2ccccc2)[C@]23O[C@](C(=O)OC)(C(=O)N2[C@@H]1c1ccccc1)[C@H]1C(=O)N(C)C(=O)[C@H]13,-0.342 and -0.556,0.117 and 0.134,-0.137 and -0.0212,0.566 and 0.842,0.585 and 0.405,1.14 and -0.0494,1.17 and 0.892,-0.564 (inactive) and 0.0169 (inactive),0.271 and 0.2,0.0439 and -0.121,1.42 and 0.289,-0.458 (inactive) and -0.907 (inactive),-0.0692 (inactive) and -1.06 (inactive),0.609 (inactive) and -0.776 (inactive),1.9 and 0.741,1.12 (inactive) and 0.684 (inactive),-0.0831 and -0.125,1.35 and 0.752,0.877 and 0.903,-0.0967 and 0.128
C[N+](C)(C)CCCCCCNC(=O)[C@@H]1C[C@@H]2C(=O)N[C@@H](CCCC[N+](C)(C)C)C(=O)N2[C@@H]1c1ccc(O)cc1,0.245 and -0.175,0.0279 and -0.0321,-0.12 and -0.181,0.0015 and -0.155,-0.423 and -0.213,0.142 and 1.11,1.35 and 1.36,0.403 (inactive) and 2.73 (inactive),-0.12 and -0.0447,-0.206 and -0.266,1 and 1.3,0.272 (inactive) and 0.534 (inactive),0.352 (inactive) and 0.356 (inactive),0.02 (inactive) and 0.327 (inactive),0.611 and 2.02,0.392 (inactive) and -0.176 (inactive),-0.0356 and -0.117,1.21 and 1.28,0.643 and 0.994,-0.122 and -0.128
CCN1C(=O)[C@H]2[C@H]3[C@H](O)[C@H](O)CC(=NNC(=O)OCc4ccc(OC)cc4)[C@H]3CC[C@H]2C1=O,2.2,0.349,-0.0775,0.284,-0.0863,-0.116,-0.222,-0.0988 (inactive),1.03,-0.0482,0.0536,0.523 (inactive),-0.312 (inactive),0.41 (inactive),0.677,-0.17 (inactive),0.656,-0.283,-0.143,0.0004
COC(=O)[C@H](C)NC(=O)CCC1CC(OC(=O)NCCc2ccc(F)cc2)CC2(CCCC(COC(=O)NCCCN3CCCC3=O)O2)O1 (stereo not given in full),-0.78,0.267,-0.0358,0.404,1.25,0.623,1.2,0.434 (inactive),0.367,0.0373,1.55,-0.432 (inactive),0.899 (inactive),0.849 (inactive),1.64,-0.681 (inactive),-0.168,0.727,1.03,-0.0505
C=CCN(CCCC)C(=O)C1N(CCOCCO)C(=O)C2C(C(=O)O)C3C=CC21O3 (stereo not given),0.398 and 0.725,-1.98 and -0.776,-0.209 and -0.116,-1.13 and -0.467,-1.17 and -2.39,1.64 and -0.729,1.61 and 1.51,0.75 (inactive) and 0.0827 (inactive),-0.792 and -1.02,-0.169 and -0.306,-0.779 and -1.02,0.784 (inactive) and 1.05 (inactive),0.269 (inactive) and 0.777 (inactive),1.11 (inactive) and 1.07 (inactive),2.94 and -0.643,0.489 (inactive) and 0.0433 (inactive),-0.0065 and -0.291,-2.5 and -2.13,-0.298 and -1.36,-0.326 and -0.314
